According to the supplement of paper PMC10849652:
The full data set covers some 7,900 targets. This sample favours those with a hit. About 0.6% of all pairs of compound and target were hits.

Columns and labels:
Assay in all cases: log2 fold change, soluble protein after heating vs DMSO (PISA); higher = thermal stabilisation; K562 cells, 10 uM, 30 min; active = over 0.2 and 3.5 SD of the protein, either way, in both replicates (recomputed)
erlotinib = compound: C#Cc1cccc(Nc2ncnc3cc(OCCOC)c(OCCOC)cc23)c1 [erlotinib]
Outline: (§1)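 Quantification of soluble protein used TMTpro 16plex LC-MS/MS, with channel sums equalised. Samples were the supernatant after 21,000xg for 90 min of pooled aliquots from K562 cells (2×10^6 cells/mL) treated with 10 μM compound for 30 min, heated for 3 min over 48°C-58°C, and extracted in PBS with 0.5% NP-40 at 4°C. Values, from duplicates, describe thermal stability against control samples on a log2 fold-change scale.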

[1] = compound: C/C(=N\NC(=O)C1=CC(=CC=C1)S(=O)(=O)N2CCOCC2)/C3=C(C=CC(=C3)Cl)O
Outline: as §1

[2] = compound: C1=CC(=C(C=C1Cl)C2=NC3=NC=CN=C3C(=N2)NC4=CC=NC=C4)F
Outline: as §1

[3] = compound: C1=CC(=CC=C1C2=NC3=C(N2)C=C(C=C3)C(=O)N)OC4=CC=C(C=C4)Cl
Outline: as §1

[4] = compound: C1=CC2=C(C=CC(=C2)/C=C\3/C(=O)NC(=NCC4=CC=CS4)S3)N=C1
Outline: as §1

[5] = compound: C1=CC2=NC=CN=C2C=C1/C=C/3\C(=O)NC(=O)S3
Outline: as §1

[6] = compound: C1=CC=C(C=C1)C2=NC(=C(N2)C3=CC=NC=C3)C4=CC(=C(C=C4)Cl)O
Outline: as §1

[7] = compound: C1=CC=C2C(=C1)C3=NNC4=CC=CC(=C43)C2=O
Outline: as §1

[8] = compound: C1CCN(C1)C(=O)NC2=CC=CC(=C2)NC3=NC=C(C(=N3)NCCC4=CN=CN4)Br
Outline: as §1

[9] = compound: C1CN(CCC1(CC2=CC=C(C=C2)Cl)N)C3=NC=NC4=C3C=CN4
Outline: as §1

IRAK-1-4 Inhibitor I = compound: C1COCCN1CCN2C3=CC=CC=C3N=C2NC(=O)C4=CC(=CC=C4)[N+](=O)[O-] [IRAK-1-4 Inhibitor I]
Outline: as §1

ibrutinib = compound: C=CC(=O)N1CCC[C@@H](n2nc(-c3ccc(Oc4ccccc4)cc3)c3c(N)ncnc32)C1 [ibrutinib]
Outline: as §1

[10] = compound: CC(=O)c1cnc2ccc(-c3cc(Cl)c(O)c(Cl)c3)nc2c1N[C@H]1CC[C@H](CN(C)C)CC1
Outline: as §1

ralimetinib = compound: CC(C)(C)Cn1c(N)nc2ccc(-c3[nH]c(C(C)(C)C)nc3-c3ccc(F)cc3)nc21 [ralimetinib]
Outline: as §1

[11] = compound: CC(C)(O)CC(=O)NCCn1ccc2ncnc(Nc3ccc(Oc4cccc(C(F)(F)F)c4)c(Cl)c3)c21
Outline: as §1

[12] = compound: CC(C)C1=C2N=C(C=C(N2N=C1)NCC3=CC=CC=C3)NCCCCCCN
Outline: as §1

[13] = compound: CC(C)C[C@@H](C=O)NC(=O)[C@H](CC(C)C)NC(=O)[C@H](CC(C)C)NC(=O)OCc1ccccc1
Outline: as §1

pinometostat = compound: CC(C)N(C[C@H]1O[C@@H](n2cnc3c(N)ncnc32)[C@H](O)[C@@H]1O)[C@H]1C[C@@H](CCc2nc3cc(C(C)(C)C)ccc3[nH]2)C1 [pinometostat]
Outline: as §1

[14] = compound: CC1=C(C(CC(=O)N1)C2=CC=C(C=C2)C(F)(F)F)C(=O)NC3=C(C=C4C(=C3)C=NN4)F
Outline: as §1

[15] = compound: CC1=C(C2=C(C=C1)C(=O)C3=CC=CC=C3N2CCCN)C
Outline: as §1

Measured: log2 fold change

USP15 (UniProt Q9Y4E8)
inactive: erlotinib 0.026 | [1] 0.078 | [2] 0.08 | [3] -0.015 | [4] 0.027 | [5] 0.031 | [6] 0 | [7] 0.012 | [8] -0.011 | [9] -0.031 | IRAK-1-4 Inhibitor I -0.028 | ibrutinib -0.034 | [10] 0.008 | ralimetinib -0.004 | [11] -0.067 | [12] -0.154 | [13] 0.012 | pinometostat 0.012 | [14] 0 | [15] -0.019

TOM1 isoform 2 (UniProt O60784)
Chain of UniProt O60784 (O60784 whole entry, looked up): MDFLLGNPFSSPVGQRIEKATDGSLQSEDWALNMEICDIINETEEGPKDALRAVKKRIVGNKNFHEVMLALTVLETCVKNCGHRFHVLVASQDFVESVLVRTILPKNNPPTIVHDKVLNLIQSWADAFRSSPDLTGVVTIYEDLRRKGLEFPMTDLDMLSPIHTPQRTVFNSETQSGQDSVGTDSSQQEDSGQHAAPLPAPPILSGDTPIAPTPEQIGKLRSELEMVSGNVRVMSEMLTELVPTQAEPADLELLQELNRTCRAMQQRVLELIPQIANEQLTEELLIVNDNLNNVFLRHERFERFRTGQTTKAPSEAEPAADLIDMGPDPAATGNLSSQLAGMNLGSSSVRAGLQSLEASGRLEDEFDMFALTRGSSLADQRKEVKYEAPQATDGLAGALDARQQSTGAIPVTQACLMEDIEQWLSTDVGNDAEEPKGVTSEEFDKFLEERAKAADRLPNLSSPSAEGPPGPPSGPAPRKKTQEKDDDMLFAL
inactive: erlotinib 0.012 | [1] 0.014 | [2] 0.107 | [3] -0.04 | [4] -0.006 | [5] -0.016 | [6] -0.053 | [7] 0.004 | [8] -0.023 | [9] 0.014 | IRAK-1-4 Inhibitor I 0.101 | ibrutinib 0.013 | [10] 0.028 | ralimetinib 0.071 | [11] -0.017 | [12] -0.302 | [13] 0.033 | pinometostat 0.023 | [14] -0.006 | [15] 0.16

TMEM41A (UniProt Q96HV5)
inactive: erlotinib 0.013 | [1] 0.046 | [2] -0.02 | [3] -0.014 | [4] 0.024 | [5] 0.037 | [6] -0.04 | [7] 0.013 | [8] -0.069 | [9] 0.033 | IRAK-1-4 Inhibitor I -0.022 | ibrutinib -0.007 | [10] -0.04 | ralimetinib 0.033 | [11] 0.022 | [12] 0.043 | [13] -0.079 | pinometostat -0.06 | [14] 0.035 | [15] 0.151

WARS2 (UniProt Q9UGM6)
Chain of UniProt Q9UGM6 (Q9UGM6 whole entry, looked up): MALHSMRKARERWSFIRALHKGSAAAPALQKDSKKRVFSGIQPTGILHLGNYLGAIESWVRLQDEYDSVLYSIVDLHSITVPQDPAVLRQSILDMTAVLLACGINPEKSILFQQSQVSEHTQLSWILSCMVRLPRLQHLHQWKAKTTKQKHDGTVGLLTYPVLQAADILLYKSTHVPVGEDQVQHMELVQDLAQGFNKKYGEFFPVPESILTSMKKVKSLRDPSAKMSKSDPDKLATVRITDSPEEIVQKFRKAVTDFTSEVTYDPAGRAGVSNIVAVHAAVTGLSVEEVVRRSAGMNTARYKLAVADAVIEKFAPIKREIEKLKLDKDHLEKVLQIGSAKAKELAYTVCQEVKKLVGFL
inactive: erlotinib 0.069 | [1] -0.016 | [2] 0.034 | [3] -0.094 | [4] 0.033 | [5] 0.006 | [6] -0.032 | [7] 0.031 | [8] 0.027 | [9] -0.027 | IRAK-1-4 Inhibitor I -0.016 | ibrutinib -0.075 | [10] -0.031 | ralimetinib -0.017 | [11] -0.144 | [12] -0.204 | [13] 0.016 | pinometostat -0.053 | [14] -0.026 | [15] -0.004

USP7 (UniProt Q93009)
inactive: erlotinib 0.089 | [1] 0.139 | [2] 0.046 | [3] 0 | [4] 0.159 | [5] 0.004 | [6] 0.068 | [7] 0.085 | [8] -0.04 | [9] -0.003 | IRAK-1-4 Inhibitor I -0.102 | ibrutinib -0.021 | [10] -0.078 | ralimetinib 0 | [11] -0.172 | [12] -0.198 | [13] 0.012 | pinometostat 0.024 | [14] 0 | [15] 0.17

WASHC3 (UniProt Q9Y3C0)
Chain of UniProt Q9Y3C0 (Q9Y3C0 whole entry, looked up): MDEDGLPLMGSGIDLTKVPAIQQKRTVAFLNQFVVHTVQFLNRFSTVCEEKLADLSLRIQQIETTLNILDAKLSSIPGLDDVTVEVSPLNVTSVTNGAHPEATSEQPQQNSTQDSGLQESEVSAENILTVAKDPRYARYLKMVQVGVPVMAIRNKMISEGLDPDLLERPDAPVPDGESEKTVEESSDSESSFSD
inactive: erlotinib 0.029 | [1] -0.015 | [2] 0.053 | [3] 0.007 | [4] 0.12 | [5] 0.036 | [6] 0.017 | [7] -0.114 | [8] -0.041 | [9] 0.059 | IRAK-1-4 Inhibitor I 0.096 | ibrutinib 0.015 | [10] 0.023 | ralimetinib -0.033 | [11] 0.024 | [12] -0.166 | [13] -0.041 | pinometostat -0.074 | [14] 0.059 | [15] 0.032

TMEM9B (UniProt Q9NQ34)
Chain of UniProt Q9NQ34 (Q9NQ34 whole entry, looked up): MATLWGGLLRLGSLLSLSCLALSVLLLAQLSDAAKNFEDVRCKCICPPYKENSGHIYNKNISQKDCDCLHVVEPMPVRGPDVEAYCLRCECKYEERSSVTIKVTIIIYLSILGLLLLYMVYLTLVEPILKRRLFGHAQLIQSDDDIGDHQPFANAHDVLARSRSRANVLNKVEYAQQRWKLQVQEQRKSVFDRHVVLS
active: ralimetinib 0.324
inactive: erlotinib 0.062 | [1] -0.044 | [2] 0.009 | [3] -0.006 | [4] 0.055 | [5] -0.013 | [6] -0.016 | [7] -0.016 | [8] -0.006 | [9] 0.042 | IRAK-1-4 Inhibitor I -0.019 | ibrutinib 0.038 | [10] -0.083 | [11] 0.014 | [12] -0.082 | [13] -0.006 | pinometostat 0.015 | [14] 0.027 | [15] 0.038

UFL1 (UniProt O94874)
Chain of UniProt O94874 (O94874 whole entry, looked up): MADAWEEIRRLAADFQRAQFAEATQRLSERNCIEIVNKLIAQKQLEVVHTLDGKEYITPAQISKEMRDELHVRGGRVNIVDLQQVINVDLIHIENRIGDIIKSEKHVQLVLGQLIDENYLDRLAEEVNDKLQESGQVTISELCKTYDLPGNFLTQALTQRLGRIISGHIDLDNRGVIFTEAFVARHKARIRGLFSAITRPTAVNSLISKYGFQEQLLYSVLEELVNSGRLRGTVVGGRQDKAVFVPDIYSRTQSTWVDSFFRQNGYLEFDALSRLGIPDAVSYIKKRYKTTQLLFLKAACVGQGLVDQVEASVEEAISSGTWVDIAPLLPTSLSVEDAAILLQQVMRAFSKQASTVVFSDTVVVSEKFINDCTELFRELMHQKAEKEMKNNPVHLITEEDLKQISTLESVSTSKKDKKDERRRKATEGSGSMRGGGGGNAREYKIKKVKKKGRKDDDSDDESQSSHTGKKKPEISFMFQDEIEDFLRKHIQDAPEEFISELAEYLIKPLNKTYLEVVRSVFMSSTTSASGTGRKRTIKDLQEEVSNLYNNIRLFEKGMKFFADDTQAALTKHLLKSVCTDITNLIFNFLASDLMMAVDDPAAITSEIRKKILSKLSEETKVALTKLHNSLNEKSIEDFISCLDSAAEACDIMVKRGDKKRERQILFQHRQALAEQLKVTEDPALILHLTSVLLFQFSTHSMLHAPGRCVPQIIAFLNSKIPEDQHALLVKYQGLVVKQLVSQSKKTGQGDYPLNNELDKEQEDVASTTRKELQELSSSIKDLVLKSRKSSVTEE
inactive: erlotinib 0.06 | [1] 0.075 | [2] 0.037 | [3] -0.03 | [4] 0.021 | [5] 0.021 | [6] 0.069 | [7] 0.096 | [8] -0.012 | [9] -0.101 | IRAK-1-4 Inhibitor I -0.048 | ibrutinib -0.037 | [10] -0.022 | ralimetinib 0.073 | [11] -0.055 | [12] -0.142 | [13] 0.015 | pinometostat 0.042 | [14] -0.017 | [15] 0.026

TRMT2A (UniProt Q8IZ69)
Chain of UniProt Q8IZ69 (Q8IZ69 whole entry, looked up): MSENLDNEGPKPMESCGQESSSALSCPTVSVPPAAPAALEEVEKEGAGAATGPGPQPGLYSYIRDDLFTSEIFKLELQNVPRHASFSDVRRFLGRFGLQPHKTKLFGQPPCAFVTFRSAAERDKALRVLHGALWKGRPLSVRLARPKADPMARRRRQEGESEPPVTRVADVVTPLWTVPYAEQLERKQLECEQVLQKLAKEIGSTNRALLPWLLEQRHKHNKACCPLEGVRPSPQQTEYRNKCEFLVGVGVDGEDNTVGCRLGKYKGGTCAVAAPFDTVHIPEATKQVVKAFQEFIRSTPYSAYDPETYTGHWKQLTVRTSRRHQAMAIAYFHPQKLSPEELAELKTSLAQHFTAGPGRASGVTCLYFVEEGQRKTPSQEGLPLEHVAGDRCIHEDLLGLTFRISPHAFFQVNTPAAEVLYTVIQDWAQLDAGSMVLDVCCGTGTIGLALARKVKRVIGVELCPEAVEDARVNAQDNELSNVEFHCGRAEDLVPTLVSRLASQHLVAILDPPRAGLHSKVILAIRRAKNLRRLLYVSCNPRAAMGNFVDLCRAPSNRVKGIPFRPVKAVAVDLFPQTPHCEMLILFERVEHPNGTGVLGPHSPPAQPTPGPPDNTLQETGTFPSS
inactive: erlotinib 0 | [1] 0.069 | [2] -0.124 | [3] 0.07 | [4] -0.016 | [5] -0.009 | [6] -0.026 | [7] -0.09 | [8] 0.031 | [9] -0.011 | IRAK-1-4 Inhibitor I -0.028 | ibrutinib 0.005 | [10] -0.098 | ralimetinib 0.039 | [11] 0.013 | [12] -0.146 | [13] 0.034 | pinometostat 0.085 | [14] 0.018 | [15] -0.142

XRCC5 (UniProt P13010)
Chain of UniProt P13010 (P13010 whole entry, looked up): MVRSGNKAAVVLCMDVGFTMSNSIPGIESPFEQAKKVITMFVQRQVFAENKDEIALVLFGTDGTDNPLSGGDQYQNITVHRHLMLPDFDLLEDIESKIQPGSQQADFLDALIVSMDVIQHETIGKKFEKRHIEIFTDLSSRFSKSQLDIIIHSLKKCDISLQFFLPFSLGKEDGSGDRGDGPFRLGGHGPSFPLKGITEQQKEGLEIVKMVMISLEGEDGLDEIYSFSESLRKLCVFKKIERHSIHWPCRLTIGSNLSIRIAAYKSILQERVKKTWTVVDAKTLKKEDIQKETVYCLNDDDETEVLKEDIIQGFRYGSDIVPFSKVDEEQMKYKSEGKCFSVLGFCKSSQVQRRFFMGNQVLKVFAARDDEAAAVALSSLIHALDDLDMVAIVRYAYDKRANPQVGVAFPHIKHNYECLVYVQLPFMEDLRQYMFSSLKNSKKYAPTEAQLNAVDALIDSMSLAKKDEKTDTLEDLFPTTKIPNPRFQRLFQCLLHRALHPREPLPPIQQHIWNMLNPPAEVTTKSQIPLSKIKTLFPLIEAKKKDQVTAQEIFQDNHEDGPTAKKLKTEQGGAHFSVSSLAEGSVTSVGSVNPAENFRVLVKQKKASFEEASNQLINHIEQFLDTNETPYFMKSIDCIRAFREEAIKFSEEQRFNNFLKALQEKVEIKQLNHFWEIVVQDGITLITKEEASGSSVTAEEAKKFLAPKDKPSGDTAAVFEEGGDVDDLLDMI
active: [12] -0.505
inactive: erlotinib 0.103 | [1] 0.178 | [2] -0.012 | [3] -0.038 | [4] 0.079 | [5] 0.037 | [6] 0.11 | [7] -0.039 | [8] -0.059 | [9] -0.139 | IRAK-1-4 Inhibitor I -0.264 | ibrutinib -0.104 | [10] -0.214 | ralimetinib 0.083 | [11] -0.175 | [13] 0.126 | pinometostat -0.01 | [14] 0 | [15] -0.065

UBE4A isoform 2 (UniProt Q14139)
inactive: erlotinib 0.012 | [1] 0.148 | [2] 0.083 | [3] -0.11 | [4] 0.012 | [5] 0.083 | [6] -0.039 | [7] -0.301 | [8] -0.018 | [9] -0.132 | IRAK-1-4 Inhibitor I -0.114 | ibrutinib -0.125 | [10] -0.017 | ralimetinib 0.02 | [11] -0.032 | [13] 0.096 | pinometostat 0.093 | [14] 0.098 | [15] 0.041
active: [12] -0.376

XRCC6 (UniProt P12956)
Chain of UniProt P12956 (P12956 whole entry, looked up): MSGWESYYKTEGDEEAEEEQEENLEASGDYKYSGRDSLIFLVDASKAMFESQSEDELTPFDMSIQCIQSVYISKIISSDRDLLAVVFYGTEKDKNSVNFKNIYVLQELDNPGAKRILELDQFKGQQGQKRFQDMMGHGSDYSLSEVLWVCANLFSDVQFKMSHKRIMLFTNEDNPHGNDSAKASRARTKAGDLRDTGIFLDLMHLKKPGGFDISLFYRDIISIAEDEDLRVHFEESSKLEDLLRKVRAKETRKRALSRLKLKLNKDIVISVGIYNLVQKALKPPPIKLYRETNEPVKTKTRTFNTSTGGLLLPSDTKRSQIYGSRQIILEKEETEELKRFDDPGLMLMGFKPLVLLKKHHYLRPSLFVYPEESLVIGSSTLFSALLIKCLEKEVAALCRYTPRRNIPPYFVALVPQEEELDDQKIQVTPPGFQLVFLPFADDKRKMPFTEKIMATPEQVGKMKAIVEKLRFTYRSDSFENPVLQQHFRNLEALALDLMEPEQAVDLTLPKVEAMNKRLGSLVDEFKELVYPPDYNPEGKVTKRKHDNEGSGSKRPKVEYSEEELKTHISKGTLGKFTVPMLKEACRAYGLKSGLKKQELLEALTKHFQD
inactive: erlotinib 0.025 | [1] 0.103 | [2] 0.093 | [3] 0.011 | [4] 0.065 | [5] 0.031 | [6] -0.023 | [7] -0.036 | [8] -0.043 | [9] -0.025 | IRAK-1-4 Inhibitor I -0.046 | ibrutinib -0.057 | [10] -0.12 | ralimetinib -0.004 | [11] -0.124 | [12] -0.195 | [13] 0.074 | pinometostat -0.01 | [14] -0.001 | [15] -0.008

TMEM161A (UniProt Q9NX61)
inactive: erlotinib 0.017 | [1] 0.088 | [2] -0.019 | [3] -0.018 | [4] 0.021 | [5] 0.001 | [6] 0.029 | [7] -0.006 | [8] -0.067 | [9] 0.054 | IRAK-1-4 Inhibitor I 0.03 | ibrutinib -0.015 | [10] 0.045 | ralimetinib -0.059 | [11] -0.17 | [13] -0.045 | pinometostat 0.121 | [14] -0.076 | [15] 0.071
active: [12] -0.395

TMEM192 (UniProt Q8IY95)
Chain of UniProt Q8IY95 (Q8IY95 whole entry, looked up): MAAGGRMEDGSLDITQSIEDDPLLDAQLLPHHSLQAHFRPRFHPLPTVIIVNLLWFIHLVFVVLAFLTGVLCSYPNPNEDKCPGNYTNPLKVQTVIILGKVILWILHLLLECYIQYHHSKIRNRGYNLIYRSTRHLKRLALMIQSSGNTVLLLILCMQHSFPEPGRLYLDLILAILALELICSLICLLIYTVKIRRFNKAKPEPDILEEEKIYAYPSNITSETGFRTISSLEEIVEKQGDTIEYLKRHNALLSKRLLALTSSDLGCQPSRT
inactive: erlotinib 0.044 | [1] -0.017 | [2] 0.011 | [3] -0.008 | [4] -0.011 | [5] 0.067 | [6] 0.011 | [7] -0.017 | [8] 0.039 | [9] 0.038 | IRAK-1-4 Inhibitor I 0.047 | ibrutinib -0.014 | [10] -0.012 | ralimetinib 0.025 | [11] 0.004 | [13] 0.029 | pinometostat 0.051 | [14] -0.004 | [15] -0.019
active: [12] -0.481

VPS28 (UniProt Q9UK41)
Chain of UniProt Q9UK41 (Q9UK41 whole entry, looked up): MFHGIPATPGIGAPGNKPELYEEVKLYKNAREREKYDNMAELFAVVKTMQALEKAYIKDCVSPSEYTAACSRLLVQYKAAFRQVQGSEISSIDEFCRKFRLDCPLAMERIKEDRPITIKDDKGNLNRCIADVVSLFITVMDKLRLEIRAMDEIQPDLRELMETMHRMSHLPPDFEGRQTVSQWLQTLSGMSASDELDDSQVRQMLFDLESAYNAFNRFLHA
inactive: erlotinib -0.072 | [1] 0.031 | [2] 0.27 | [3] -0.011 | [4] 0.009 | [5] 0.023 | [6] 0.009 | [7] 0.001 | [8] -0.091 | [9] -0.043 | IRAK-1-4 Inhibitor I -0.052 | ibrutinib 0.058 | [10] -0.018 | ralimetinib -0.051 | [11] -0.13 | [12] -0.189 | [13] 0.027 | pinometostat 0.059 | [14] 0.075 | [15] 0.04

U2AF2 (UniProt P26368)
Chain of UniProt P26368 (P26368 whole entry, looked up): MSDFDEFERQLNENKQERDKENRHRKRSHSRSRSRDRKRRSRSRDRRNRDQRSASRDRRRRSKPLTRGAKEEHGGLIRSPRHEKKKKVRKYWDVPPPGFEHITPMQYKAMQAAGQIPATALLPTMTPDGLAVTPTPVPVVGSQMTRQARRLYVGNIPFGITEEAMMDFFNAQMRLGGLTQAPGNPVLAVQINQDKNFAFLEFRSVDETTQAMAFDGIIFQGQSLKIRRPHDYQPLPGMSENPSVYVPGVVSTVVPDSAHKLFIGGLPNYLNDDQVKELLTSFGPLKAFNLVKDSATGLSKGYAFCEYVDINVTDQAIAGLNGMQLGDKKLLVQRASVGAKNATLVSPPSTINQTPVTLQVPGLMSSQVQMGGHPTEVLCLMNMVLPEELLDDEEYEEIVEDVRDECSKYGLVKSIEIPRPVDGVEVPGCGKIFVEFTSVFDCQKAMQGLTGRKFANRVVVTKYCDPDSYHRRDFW
active: [10] -0.313
inactive: erlotinib 0.012 | [1] 0.045 | [2] -0.013 | [3] 0.029 | [4] -0.045 | [5] -0.004 | [6] 0.012 | [7] -0.048 | [8] -0.026 | [9] -0.074 | IRAK-1-4 Inhibitor I -0.069 | ibrutinib 0.029 | ralimetinib 0.03 | [11] -0.011 | [12] -0.102 | [13] 0.028 | pinometostat 0.03 | [14] -0.04 | [15] 0.192
